# Hits are enriched below; roughly 19% of the tested compounds scored in any of these assays.
# SW480 rereplic – A quantitative high throughput screen for small molecules that induce DNA re-replication in SW480 colon adenocarcinoma cells. SW480 DNA re-replication, Hoechst DNA content imaging, 48 h. Potency, µM (series often up to 46.1 µM), inactives show at the top dose re-replication activation, most hits filed as activators. 340,000 tested, 1.8% active. AID 624297, 2012; note: potency is the fitted concentration of half-maximal effect; % of control where 0% means no effect; nearly all actives have a fitted effect of over 55% in size
#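 SW480 cells exposed to compounds for 48 hr at 37 C, 5% CO2, then Hoechst-stained 40 min. Nuclear DNA content imaged by fluorescence scanning (405 nm excitation, 500-530 nm emission); re-replication scored as increased high-intensity nuclei.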
# IL-1B inflam inh – qHTS for Inhibitors of Inflammasome Signaling: IL-1-beta AlphaLISA Primary Screen | 360,000 tested, 4.7% active | THP-1 LPS/ATP IL-1B secretion, AlphaLISA, 16 h; active compounds read low | activity change, % at 57.5 µM; in the data active = activity change below about -50%; inconclusive = mostly about -30% to -49%; note: % is set by controls: 0 for no effect and ±100 for the full control effect
#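 Secreted IL-1B measured by AlphaLISA bead assay after 16 h compound exposure of THP-1 cells; compounds (final up to 57.5 uM) added 1 h before LPS (250 ng/mL) and ATP (1.25 mM) stimulation; lower signal means less secretion.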
# MCF10A rereplic – A quantitative high throughput screen for small molecules that induce DNA re-replication in MCF 10a normal breast cells; Potency, µM (doses to about 46.1 µM), without a hit: top-dose activity, positive = re-replication, actives largely listed as activators; MCF 10A DNA re-replication, Hoechst nuclear intensity, 48 h; 350,000 tested, 2.9% active; AID 624296, 2012; note: potency is the fitted concentration of half-maximal effect; % of control where 0% means no effect; nearly all actives have a fitted effect of over 50% in size
# TDP1 cell CPT – qHTS for Inhibitors of human tyrosyl-DNA phosphodiesterase 1 (TDP1): qHTS in cells in presence of CPT; chicken DT40 Tdp1-/-;hTDP1 cells + 20 nM CPT, ATP luminescence, 48 h; Potency, µM (highest dose often 46.2 µM), without a hit: top-dose activity change, negative = growth inhibition, most hits filed as inhibitors; 420,000 tested, 12% active; note: potency is the fitted concentration of half-maximal effect; % is set by controls: 0 for no effect and ±100 for the full control effect; nearly all actives have a fitted effect of over 55% in size
#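 Chicken DT40 Tdp1-/- cells stably complemented with human TDP1 were seeded at 400 cells/well in medium containing 20 nM camptothecin, exposed to pin-transferred compounds, and grown at 37 °C for at least 48 hr. Viability was read as ATP luminescence.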
# DT40 TDP1 no CPT – qHTS for Inhibitors of human tyrosyl-DNA phosphodiesterase 1 (TDP1): qHTS in cells in absence of CPT; DT40 Tdp1-/- hTDP1 cells, no CPT, ATP luminescence, 48 h; Potency, µM (doses to about 46.2 µM), for inactives: at the highest dose activity change, negative = growth inhibition, most hits filed as inhibitors; 420,000 tested, 15% active; note: potency is the fitted concentration of half-maximal effect; % is set by controls: 0 for no effect and ±100 for the full control effect; nearly all actives have a fitted effect of over 55% in size
#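 Cells were dispensed at 400 per well, compounds added by pin tool, plates incubated ≥48 hr at 37 °C, then CellTiter-Glo added for 30 min at room temperature before luminescence reading. Line: DT40 Tdp1-/- complemented with hTDP1; camptothecin omitted.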
# BCR signal inh – qHTS Assay to Find Inhibitors of Chronic Active B-Cell Receptor Signaling | 340,000 tested, 0.05% active | ABC-DLBCL IkBa-CBG/CBR reporter, luminescence ratio, 4 h | Potency, µM (series often up to 46.1 µM), without a hit: at the highest dose activity change, negative = inhibition, actives largely listed as inhibitors | AID 493014, 2011; active = well fitted inhibition curve with a large enough effect in the signal ratio, with a control signal flat, not every such curve was filed as active; inconclusive = small, poorly fitted or top-dose-only effect, or effect the other way, or a change in a side signal; the % refers to the signal ratio;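 note: potency is the fitted concentration of half-maximal effect; plate controls were basal doxycycline-induced cells for no effect and cells given 10 µM MG132 for full effect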
#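 Concentration-response series (up to 46 uM) were applied to TMD8 dual-reporter cells for 4 h at 37C with doxycycline. Green/red ratio, after filter-overlap correction, defined %Activity; red signal alone was normalised to basal cells and zero luminescence.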
# Starred values were filed as active, the others as inactive; ? = inconclusive; . = no result given; [ ] = remark or other dose. Unless noted, calls come from the whole dose curve; as a rule, active = well fitted curve in the direction sought with a large enough effect; inconclusive = small, poorly fitted or top-dose-only effect, or another doubt; inactive = no such curve, though single readings can be large; an effect the other way counts as inactive or inconclusive.
SMILES,SW480 rereplic,IL-1B inflam inh,MCF10A rereplic,TDP1 cell CPT,DT40 TDP1 no CPT,BCR signal inh
CC(OC(=O)COc1ccccc1[N+](=O)[O-])C(=O)Nc1ccc(N2CCOCC2)cc1 (centres undefined),4.3%,7.1,-1.1%,-0.5%,5.2%,8.3%
O=C(O)C1CC(=O)N(c2ccc3c(c2)OCCO3)C1 (centres undefined),-1.6%[9.22 µM],7.1,?,13µM*,13µM*,9.2%
CCN(CC)CCCNC(=O)Cc1ccc(NC(=O)N2CCCCc3ccccc32)cc1,.,.,.,-18.9%,-18.2%,.
CCC(C(=O)NC1CCCC1)n1c(-c2cc3ccccc3[nH]2)nc2ccccc21 (centres undefined),.,54.7,.,?,?,.
CNc1nc(NCCOc2ccccc2Cl)c2sccc2n1,.,?,.,9.2µM*,9.2µM*,.
CCOC(=O)c1c(NC(=O)c2cc(=O)c3cc(Cl)ccc3o2)sc(C)c1C,.,.,.,7.3%,-3.2%,.
O=C(CN1C=NS(=O)(=O)c2ccc(C(F)(F)F)cc21)Nc1cccc(C(F)(F)F)c1,.,.,.,-8.0%,4.9%,-18.8%
CCCCC(=O)NC(c1ccccc1Cl)c1c(O)ccc2ccccc12 (centres undefined),5.9%,-89.4*,11.3%,?,?,8.8%
COCCn1c(C)cc(O)c(C(c2ccc(Cl)cc2)N2CCN(c3ccccc3)CC2)c1=O (centres undefined),.,.,.,-11.6%,-11.9%,.
c1ccc(C2Oc3ccccc3C3CC(c4cccs4)=NN32)cc1 (centres undefined),?,-3.9,?,?,16.4µM*,?
CCOC(=O)[C@]12CCCC=C1N(CCC1=CCCCC1)C(=O)[C@H](CC(=O)N1CCCC1)C2,.,29.9,.,2.06µM*,2.31µM*,.
CCN(CC)c1ccc(/C=N/Nc2nc(C)cc(=O)[nH]2)c(O)c1,?,91.5,8.2µM*,0.0206µM*,0.0206µM*,-3.1%
COCCNc1c(-c2cc3ccc(C)c(C)c3[nH]c2=O)nc2ccccn12,0.5%,-58.8*,-4.2%,?,18.4µM*,?
COc1ccc(Cn2cc(Cn3c4ccccc4c(=O)n3C(C)C)nn2)cc1,.,14.3,.,-20.4%,-6.6%,.
CCOC(=O)c1cccc(-n2c(C)cc(C=O)c2C)c1,-1.9%,15.5,8.4%,-3.0%,-29.6%,-7.7%
COc1ccc(-n2c(-c3ccc(C(C)(C)C)cc3)n[nH]c2=S)c(OC)c1,.,-1.4,.,16.4µM*,23.1µM*,.
COC[C@H]1CCCN1c1ccc2c(c1)O[C@@H](COCc1ccccc1)CN([C@@H](C)c1ccccc1)S2(=O)=O,.,5.0,.,10.3µM*,7.31µM*,.
Cc1cccc(-c2nc3cc(NC(=O)COc4ccccc4F)ccc3o2)c1,.,.,.,-2.6%,-9.3%,.
CCOc1ccc(C(=O)Nc2cccc(-c3ccc(N4CCOCC4)nn3)c2)cc1OCC,1.4%,-5.9,24.5%,?,10.3µM*,?
CCOC(=O)c1ccc(NC(=S)Nc2ccc(C)cc2)cc1,4.7%,-7.9,-1.7%,0.8%,?,-14.8%
C=CCN(CC(O)c1cccc([N+](=O)[O-])c1)C(C)CCc1ccccc1 (centres undefined),1.7%,-10.5,9.5%,?,20.6µM*,21.2%
Cc1ccc(C)c(C(=O)Nc2nc3ccccc3[nH]2)c1,-2.4%,4.8,16.9%,?,2.31µM*,-18.1%
CCOC(=O)N1CCN(C(=O)C[C@@H]2C[C@@]3(C(=O)OCC)CCCC=C3N(Cc3ccccc3)C2=O)CC1,.,-12.3,.,?,?,.
NC(=O)c1ccccc1NC(=O)Nc1cccc(Cl)c1Cl,-0.6%,-5.9,-1.7%,5.8µM*,9.2µM*,2.8%
O=C(NCC1CCCO1)c1cc(Br)c(Br)s1 (centres undefined),0.0%,-10.3,5.2%,-8.2%,6.1%,-0.1%
SMILES,SW480 rereplic,IL-1B inflam inh,MCF10A rereplic,TDP1 cell CPT,DT40 TDP1 no CPT,BCR signal inh
COc1ccc(-n2c(=O)c(-c3cn(C)c4ccccc34)nc3cncnc32)cc1,.,.,.,1.3%,-10.3%,.
Cc1cccc(N2CCN(C(=O)CCc3nc4ccccc4c(=O)[nH]3)CC2)c1C,1.1%,10.2,1.7%,-8.2%,?,0.4%
Cc1ccc(N2CCN(C(=O)c3cc(-c4ccc(F)cc4)[nH]c3C)CC2C)cc1 (centres undefined),4.7%,-59.4*,16.3%,?,20.6µM*,-1.9%
CC(=O)Oc1ccc(Cl)cc1CN(C(C)=O)C1CCCCC1,-5.8%,?,?,23.1µM*,?,.
CC(C)c1ccc(CNCCSc2nnnn2C)cc1,.,.,.,-7.2%,-17.2%,.
O=C(N/N=C/c1ccncc1)c1ccc(OCc2ccccc2)cc1,-5.4%,-15.8,0.3%,-24.6%,0.0%,-0.7%
CCOC(=O)N1CCc2c(sc3c2c(=O)n(Cc2ccccc2)c(=O)n3CC(=O)Nc2ccc(F)cc2)C1,.,.,.,5.8µM*,10.3µM*,.
COCCNC(=O)c1cc(-c2ccc(-c3ccccc3)cc2)nc2ccccc12,?,-65.6*,?,11.6µM*,5.17µM*,-9.7%
Cn1nc(C(C)(C)C)cc1N1C(=O)CCC1(C)C(=O)Nc1ccc2c(c1)OCCO2 (centres undefined),.,2.8,.,11.4%,1.2%,.
CCN(CC(=O)Nc1ccc(NC(C)=O)cc1)C(=O)C1CC1,.,-0.9,.,-8.0%,4.3%,.
